Compound activity deposited in PubChem BioAssay by National Center for Advancing Translational Sciences (NCATS).
A selection: hits, their analogues and other compounds. The true share with any hit is near 19%.
uPA surface inh = qHTS for Inhibitors of Cell Surface uPA Generation. AID 540303, 2011. actives 0.31% (n = 330,000). cell surface uPA generation assay, qHTS. Potency, µM (doses to about 38.3 µM), without a hit: at the highest dose activity change, negative = inhibition, most hits filed as inhibitors; active means well fitted inhibition curve with a large enough effect; inconclusive means small, poorly fitted or top-dose-only effect; inactive means no such curve, though single readings can be large or run the other way; tested in mouse RAW 264.7 cells; further: potency means the concentration at half of the fitted maximal effect; nearly all actives have a fitted effect of over 55% in size
DT40 TDP1 CPT = qHTS for Inhibitors of human tyrosyl-DNA phosphodiesterase 1 (TDP1): qHTS in cells in presence of CPT | chicken DT40 Tdp1-/-;hTDP1 cells + 20 nM CPT, ATP luminescence, 48 h | actives 12% (n = 420,000) | Potency, µM (top dose mostly 46.2 µM), for the others: at the highest dose activity change, negative = growth inhibition, usual class: inhibitors; further: potency means the concentration at half of the fitted maximal effect; nearly all actives have a fitted effect of over 55% in size
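Chicken DT40 Tdp1-/- cells complemented with human TDP1, 400 cells/well, exposed to compounds plus 20 nM camptothecin for at least 48 h at 37 C; viability read as ATP content by CellTiter-Glo luminescence.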
HT1080 IDH1KD tx = qHTS for induction of synthetic lethality in tumor cells producing 2HG: qHTS for the HT-1080-IDH1KD cell line. actives 2% (n = 360,000). AID 686971, 2013. Potency, µM (doses to about 46.1 µM), for the others: at the highest dose activity, negative = toxicity, most hits filed as cytotoxic. HT-1080 IDH1 knockdown viability, ATP luminescence, 48 h;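 further: potency means the concentration at half of the fitted maximal effect; 0% = DMSO wells and -100% = cell-free medium wells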
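Luminescent ATP read-out (CellTiter-Glo, 10 min at room temperature) after 48 h compound exposure at 37 °C gave viability of IDH1-knockdown HT-1080 cells. Activity was normalised to DMSO and cell-free wells, then fitted as concentration-response curves.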
TDP1 cell noCPT = qHTS for Inhibitors of human tyrosyl-DNA phosphodiesterase 1 (TDP1): qHTS in cells in absence of CPT; actives 15% (n = 420,000); DT40 Tdp1-/- hTDP1 cells, no CPT, ATP luminescence, 48 h; AID 686978, 2013; Potency, µM (series often up to 46.2 µM), for inactives: at the top dose activity change, negative = growth inhibition, actives largely listed as inhibitors; further: potency means the concentration at half of the fitted maximal effect; nearly all actives have a fitted effect of over 55% in size
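Cells were dispensed at 400 per well, compounds added by pin tool, plates incubated ≥48 hr at 37 °C, then CellTiter-Glo added for 30 min at room temperature before luminescence reading. Line: DT40 Tdp1-/- complemented with hTDP1; camptothecin omitted.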
IL-1B inflam inh = qHTS for Inhibitors of Inflammasome Signaling: IL-1-beta AlphaLISA Primary Screen. THP-1 LPS/ATP IL-1B secretion, AlphaLISA, 16 h; active compounds read low. activity change, % at 57.5 µM. actives 4.7% (n = 360,000). AID 743279, 2014; in the data active means activity change below about -50%; inconclusive means mostly about -30% to -49%
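Secreted IL-1B measured by AlphaLISA bead assay after 16 h compound exposure of THP-1 cells; compounds (final up to 57.5 uM) added 1 h before LPS (250 ng/mL) and ATP (1.25 mM) stimulation; lower signal means less secretion.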
HT1080-NT tox = qHTS for induction of synthetic lethality in tumor cells producing 2HG: qHTS for the HT-1080-NT fibrosarcoma cell line. AID 686970, 2013. actives 1.6% (n = 360,000). HT-1080-NT fibrosarcoma viability, CellTiter-Glo ATP luminescence, 48 h. Potency, µM (doses to about 46.1 µM), without a hit: top-dose activity, negative = less viability, hits mostly cytotoxic;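 further: NT is the 2HG producing partner of a matched IDH1 knockdown line; potency means the concentration at half of the fitted maximal effect; 0% = DMSO-treated cells and -100% = media-only wells without cells; nearly all actives have a fitted effect of over 55% in size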
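A 48-hour cytotoxicity screen used HT-1080-NT cells plated 2 hours before compound delivery. ATP-based CellTiter-Glo luminescence measured viability, normalized to DMSO and no-cell controls.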
* = called active by the depositor; i = inactive; ? = inconclusive; nt = no result given; [ ] = remark or other dose. Unless noted, the call rests on the fitted dose curve; in most records, active means well fitted curve in the direction sought with a large enough effect; inconclusive means small, poorly fitted or top-dose-only effect, or another doubt; inactive means no such curve, though single readings can be large; an effect the other way counts as inactive or inconclusive. Unless noted, on the % scale 0 is the no-effect control and ±100 the full control effect.

SMILES	uPA surface inh	DT40 TDP1 CPT	HT1080 IDH1KD tx	TDP1 cell noCPT	IL-1B inflam inh	HT1080-NT tox
Cc1cccc(-n2c(C)n[nH]c2=S)c1C	-1%	-1%	2%	-6%	0	9%
COCc1c(C(=O)N2CCN(C3CCCC3)CC2)cnn1-c1nccc(-c2cc(C)sc2C)n1	nt	5%[9.04 µM]	nt	-17%	nt	nt
Cc1ccsc1C(=O)NC1CCCN(Cc2ccc(Cl)cc2)C1 (stereo not drawn)	-4%	?	10%	15µM*	i	-1%
Cc1c(Cl)cccc1NC(=O)C(=O)NCCc1csc(-c2ccc(C(F)(F)F)cc2)n1	nt	-3%	nt	-25%	nt	nt
Cc1nc(C(=O)N(C)C)nn1-c1ccc(Cl)cc1Cl	2%	7%	-5%	-7%	1	-3%
CC(=O)Nc1ccc(Nc2nnc(-c3ccc(C)c(S(N)(=O)=O)c3)c3ccccc23)cc1	-3%	-13%	3%	0%	7	-4%
CCN(CC)S(=O)(=O)c1ccc(NC(=O)NCc2noc3ccc(C)cc23)cc1	nt	21µM*	nt	23µM*	nt	nt
O=C(C[C@H]1CC[C@H]2[C@@H](COC[C@@H](O)CN2S(=O)(=O)c2ccccc2)O1)N[C@@H]1CCN(Cc2ccccc2)C1	nt	4%	2%	-7%	-10	0%
COc1ccc(N2CCN(C(=O)CN=C3NS(=O)(=O)C(c4ccc(C)cc4)=C3C)CC2)cc1	-8%	-17%	2%	-27%	-2	11%
CCCCCCN1C[C@H](n2cc(-c3ccc(F)cc3)nn2)[C@@H](O)C[C@@H]1c1ccc(Cl)cc1	nt	?	?	16µM*	-104*	?
CCC(C(=O)OCC(=O)c1ccc2c(c1)NC(=O)CO2)c1ccccc1 (stereo not drawn)	-1%	-18%	-22%	21µM*	-18	-21%
COc1ccccc1Cc1c(-c2ccc(C#N)cc2)nc2ccc(C)cn12	nt	?	?	18µM*	?	?
O=C(O)c1ccc2nc(-c3cc4cc(Cl)ccc4oc3=O)[nH]c2c1	nt	?	nt	0%	nt	nt
CC(=O)c1cc(O)c2ccccc2c1O	14%	15µM*	-18%	4.6µM*	-5	-17%
CC1CCN(CCCNC(=O)c2cc3c(Cl)nc4ccccc4c3s2)CC1	?	?	-2%	?	-70*	?
COCc1ccc(C(=O)NC2CCCc3c2cnn3-c2cc(C)cc(C)c2)s1 (stereo not drawn)	-5%	?	?	21µM*	-22	?
O=C1NC(Cc2ccc(O)cc2)c2nc3ccc(Br)cc3c(=O)n2-c2ncccc21 (stereo not drawn)	nt	-14%	-29%	?	21	-23%
CC1=NN(C(=O)Cc2ccccc2)C(O)(c2ccccc2)C1 (stereo not drawn)	1%	2.9µM*	-4%	4.1µM*	12	2%
COC(=O)[C@]12CCCCC=C1N(CCc1ccc(OC)c(OC)c1)C(=O)[C@H](CC(=O)NCCCN1CCCC1=O)C2	nt	10%	18%	-16%	0	25%
CS(=O)(=O)N1CCCCC1c1cc(C(=O)NCc2ccc(Cl)c(Cl)c2)no1 (stereo not drawn)	nt	?	-8%	?	-5	-2%
CCN(CC)S(=O)(=O)c1cc(NC(=O)Cc2ccc(S(=O)(=O)N3CCOCC3)s2)ccc1Cl	-15%	21µM*	?	13µM*	0	-28%
Cc1nc2ccc(S(=O)(=O)NCC(=O)NCCc3ccc(Cl)cc3)cc2s1	3%	-24%	-5%	-6%	7	-11%
COc1ccc(NC(=O)c2nc(SCc3ccc(F)cc3)ncc2Cl)cc1	nt	-11%	nt	?	nt	nt
COc1ccc(Oc2nc(-c3ccncc3)nc3ccccc23)cc1	-1%	-3%	1%	?	-6	?
Cc1nn(C)c(C)c1S(=O)(=O)NC1CCCC1	-6%	-1%	3%	-3%	6	6%
